Experiment [1] deals with Plasmodium falciparum Sir2 (PF13_0152, Sir2A). The experiment can be described thus: Plasmodium falciparum Sir2A binding compounds – biochemical, small-molecule microarray, 635 nm fluorescence, primary screen (AID 1098).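 Further: score merges spot fluorescence intensity with its signal-to-noise ratio.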 As to conditions: fluorescence 635 nm, higher = more signal.
Experiment [2] can be described thus: probe aDKK1 binding to arrayed compounds – biochemical, biotinylated probe, 635/667 nm fluorescence, primary screen (AID 1099).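 Further: score merges 667nm spot fluorescence with signal to noise across triplicate slides.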 As to conditions: small-molecule microarray, higher = more signal.
Experiment [3] in a line: probe aCHRDL2 binding to arrayed compounds – biochemical, biotinylated probe, 635/667 nm fluorescence, primary screen (AID 1100). To be noted: small-molecule microarray, higher = more signal.
A short description of experiment [4]: change in splice reporter luminescence, either direction, cell-based, HEK293, spliceosome inhibition project, primary screen (AID 1101).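 Further: HEK293 cells carrying a splicing-competent luciferase reporter gene; test concentration not given here.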 As to conditions: HEK293 splicing luciferase reporter, 24 h, higher = more signal, called active from +8 up or from −8 down.
Experiment [5] deals with Fibroblast growth factor 10 (Homo sapiens) (UniProt O15520). The experiment can be described thus: compounds binding fibroblast growth factor 10 – biochemical, small-molecule microarray, 635 nm fluorescence, primary screen (AID 1102). To be noted: FGF10 binding, fluorescence 635 nm, higher = more signal.
The subject of experiment [6] is glycogen synthase kinase-3 (GSK3A per assay name; protocol says GSK3B). The experiment can be described thus: compounds binding glycogen synthase kinase-3 – biochemical, small-molecule microarray, 635 nm fluorescence, GSK3A, primary screen (AID 1103). Further: the record names both GSK3A and GSK3B. As to conditions: fluorescence 635 nm, higher = more signal.
The target in experiment [7] is Epidermal growth factor receptor (Homo sapiens) (UniProt P00533). The experiment can be described thus: compounds binding epidermal growth factor receptor – biochemical, small-molecule microarray, 635 nm fluorescence, primary screen (AID 1104).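 Further: score merges 667 nm emission intensity with spot signal to noise over triplicate slides.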 As to conditions: EGFR binding, higher = more signal.
The target of experiment [8] is Follistatin-related protein 3 (Homo sapiens) (UniProt O95633). The experiment can be described thus: compounds binding follistatin-related protein 3 – biochemical, small-molecule microarray, 635 nm fluorescence, primary screen (AID 1105).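 Further: score merges emission near 667 nm and signal to noise per printed spot across three slides.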 As to conditions: FSTL3 binding, higher = more signal.
In experiment [9] the target is Dickkopf-related protein 1 (Homo sapiens) (UniProt O94907). The experiment can be described thus: small molecules binding DKK1 protein – biochemical, small-molecule microarray, 635 nm fluorescence scan, primary screen (AID 1106).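 Further: score merges emission near 667 nm with signal to noise over three replicate slides.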 To be noted: higher = more signal.
For experiment [10], the system named is Inhibin beta A chain (activin A). Nature of the experiment: small molecules binding activin A – biochemical, small-molecule microarray, 635 nm fluorescence scan, primary screen (AID 1107).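 Further: mouse activin A protein probed at 4.33 µg/mL on printed slides; score merges bound-protein fluorescence near 667 nm with spot signal-to-noise.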 As to conditions: INHBA, higher = more signal.
Experiment [11] relates to Human papillomavirus type 1a protein E7 (residues 44-93). The experiment can be described thus: small molecules binding HPV E7 44-93 – biochemical, small-molecule microarray, residues 44-93, 635 nm fluorescence, primary screen (AID 1108).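 Further: E7 fragment applied at 1 µg/mL in TBST for 1 h at 4 C; score combines spot fluorescence with its signal to noise ratio.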 As to conditions: fluorescence 635 nm, higher = more signal.
Experiment [12] in a line: hepatitis C replication reporter changes, two-sided – Huh7 cells, luciferase reporter, HCV replication inhibitor project, primary screen (AID 1109).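 Further: huh7 hepatoma cells harbouring a luciferase neomycin HCV replicon reporter; luciferase luminescence as measure of HCV replicon replication; test concentration not given here.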 As to conditions: Huh7 HCV replicon luciferase reporter, 48 h; higher = more signal. On the technique in general: Reporter assays use an easily measured gene product as a stand-in for the process of interest.
Experiment [13] deals with Left-right determination factor 2 (Homo sapiens) (UniProt O00292). The experiment can be described thus: small molecules binding LEFTY2 protein – biochemical, small-molecule microarray, 635 nm fluorescence scan, primary screen (AID 1110). To be noted: higher = more signal.
The target of experiment [14] is Calmodulin-1 (Homo sapiens) (UniProt P0DP23). The experiment can be described thus: small molecules binding calmodulin-1 with EGTA – biochemical, small-molecule microarray, Cy5-labelled CALM1, profiling panel (AID 1111).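 Further: labelled calmodulin applied in Tris saline Tween buffer holding calcium plus EGTA and DTT.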 To be noted: Cy5-CALM1 binding fluorescence, higher = more signal.
Experiment [15] shares this target. The experiment can be described thus: small molecules binding Ca-loaded calmodulin-1 – biochemical, small-molecule microarray, Cy5-labelled CALM1, plus calcium, artefact control for SMM control-protein annotation, profiling panel (AID 1112).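 Further: score merges spot fluorescence with signal to noise from triplicate slides.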 To be noted: Cy5-CALM1 binding fluorescence, higher = more signal.
Experiment [16] can be described thus: probe aWnt5a binding to arrayed compounds – biochemical, biotinylated probe, 635/667 nm fluorescence, primary screen (AID 1113).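 Further: score merges 667 nm fluorescence intensity with signal-to-noise per printed feature.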 As to conditions: small-molecule microarray, higher = more signal.
Experiment [17] is described as follows: probe aShh binding to arrayed compounds – biochemical, biotinylated probe, 635/667 nm fluorescence, primary screen (AID 1114).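 Further: probe is biotin-labelled aShh protein from a stem cell growth factor screen; measures binding of labelled protein to compounds printed on the slide; score merges feature fluorescence at 667 nm with signal-to-noise.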 As to conditions: small-molecule microarray, higher = more signal.
Experiment [18] can be described thus: probe aNog binding to arrayed compounds – biochemical, biotinylated probe, 635/667 nm fluorescence, primary screen (AID 1115).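 Further: probe is biotinylated aNog protein used at 0.15 µg/mL for 1 h at 4 C; z-score combines 667 nm fluorescence of each spot with its signal to noise.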 As to conditions: small-molecule microarray, higher = more signal.
Experiment [19] concerns the target Torsin-1A-interacting protein 1 (Homo sapiens) (UniProt Q5JTV8). Nature of the experiment: compound microarray binding of lysate hLAP1 – cell lysate, small-molecule microarray, COS7 lysate, 635/667 nm fluorescence, primary screen (AID 1116). To be noted: 635 nm fluorescence, higher = more signal.
The target in experiment [20] is Alpha-bungarotoxin (Bungarus multicinctus) (UniProt P60615). The experiment can be described thus: compounds binding labelled alpha-BTX control protein – biochemical, small-molecule microarray, Alexa647 label, 635/667 nm fluorescence, artefact control for SMM control protein annotation, profiling panel (AID 1117). As to conditions: alpha-BTX-A647 binding fluorescence, higher = more signal.

Active and inactive are the calls of the source.

Chain of Torsin-1A-interacting protein 1 (Homo sapiens) (Q5JTV8 whole entry, looked up): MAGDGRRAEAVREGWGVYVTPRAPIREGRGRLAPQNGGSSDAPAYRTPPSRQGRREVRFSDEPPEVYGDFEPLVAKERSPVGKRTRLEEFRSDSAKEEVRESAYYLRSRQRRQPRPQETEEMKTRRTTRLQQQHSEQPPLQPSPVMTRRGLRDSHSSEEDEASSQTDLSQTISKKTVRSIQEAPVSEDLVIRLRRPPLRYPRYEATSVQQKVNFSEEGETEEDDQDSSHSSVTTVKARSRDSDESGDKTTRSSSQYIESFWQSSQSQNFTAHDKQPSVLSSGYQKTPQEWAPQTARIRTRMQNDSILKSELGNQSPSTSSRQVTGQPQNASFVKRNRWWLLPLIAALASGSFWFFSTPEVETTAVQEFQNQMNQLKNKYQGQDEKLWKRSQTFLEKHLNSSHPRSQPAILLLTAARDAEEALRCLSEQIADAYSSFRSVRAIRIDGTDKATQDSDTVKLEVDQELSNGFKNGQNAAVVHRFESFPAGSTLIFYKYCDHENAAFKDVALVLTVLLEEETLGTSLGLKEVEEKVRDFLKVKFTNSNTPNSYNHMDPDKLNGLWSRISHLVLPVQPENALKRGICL
Chain of Follistatin-related protein 3 (Homo sapiens) (O95633 whole entry, looked up): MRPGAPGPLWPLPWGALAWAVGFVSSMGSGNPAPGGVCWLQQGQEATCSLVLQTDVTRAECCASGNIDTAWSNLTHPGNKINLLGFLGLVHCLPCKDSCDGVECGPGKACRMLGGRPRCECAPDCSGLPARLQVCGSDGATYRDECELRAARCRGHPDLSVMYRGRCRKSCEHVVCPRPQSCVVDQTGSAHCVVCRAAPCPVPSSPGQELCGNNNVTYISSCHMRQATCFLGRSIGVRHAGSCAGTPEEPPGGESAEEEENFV
Chain of Left-right determination factor 2 (Homo sapiens) (O00292 whole entry, looked up): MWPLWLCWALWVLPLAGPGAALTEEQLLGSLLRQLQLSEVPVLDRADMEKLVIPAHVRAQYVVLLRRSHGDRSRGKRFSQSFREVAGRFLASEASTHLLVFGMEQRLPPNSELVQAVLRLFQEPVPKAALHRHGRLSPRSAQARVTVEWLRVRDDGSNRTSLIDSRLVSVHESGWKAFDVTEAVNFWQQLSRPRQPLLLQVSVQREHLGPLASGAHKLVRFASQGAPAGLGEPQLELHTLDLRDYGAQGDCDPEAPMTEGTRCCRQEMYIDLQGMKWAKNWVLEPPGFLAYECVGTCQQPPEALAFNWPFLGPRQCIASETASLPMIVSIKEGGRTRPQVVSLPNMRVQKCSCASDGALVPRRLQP
Chain of Dickkopf-related protein 1 (Homo sapiens) (O94907 whole entry, looked up): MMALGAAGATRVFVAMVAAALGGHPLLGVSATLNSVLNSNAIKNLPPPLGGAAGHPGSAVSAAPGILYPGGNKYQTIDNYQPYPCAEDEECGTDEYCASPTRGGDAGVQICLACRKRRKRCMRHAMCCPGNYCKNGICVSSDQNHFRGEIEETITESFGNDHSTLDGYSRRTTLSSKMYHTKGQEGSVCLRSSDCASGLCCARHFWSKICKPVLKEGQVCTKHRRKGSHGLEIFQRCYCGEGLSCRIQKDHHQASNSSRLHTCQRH
Chain of Alpha-bungarotoxin (Bungarus multicinctus) (P60615 whole entry, looked up): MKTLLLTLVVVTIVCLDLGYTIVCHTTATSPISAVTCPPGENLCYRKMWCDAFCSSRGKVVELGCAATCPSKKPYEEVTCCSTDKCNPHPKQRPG
Chain of Epidermal growth factor receptor (Homo sapiens) (P00533 whole entry, looked up): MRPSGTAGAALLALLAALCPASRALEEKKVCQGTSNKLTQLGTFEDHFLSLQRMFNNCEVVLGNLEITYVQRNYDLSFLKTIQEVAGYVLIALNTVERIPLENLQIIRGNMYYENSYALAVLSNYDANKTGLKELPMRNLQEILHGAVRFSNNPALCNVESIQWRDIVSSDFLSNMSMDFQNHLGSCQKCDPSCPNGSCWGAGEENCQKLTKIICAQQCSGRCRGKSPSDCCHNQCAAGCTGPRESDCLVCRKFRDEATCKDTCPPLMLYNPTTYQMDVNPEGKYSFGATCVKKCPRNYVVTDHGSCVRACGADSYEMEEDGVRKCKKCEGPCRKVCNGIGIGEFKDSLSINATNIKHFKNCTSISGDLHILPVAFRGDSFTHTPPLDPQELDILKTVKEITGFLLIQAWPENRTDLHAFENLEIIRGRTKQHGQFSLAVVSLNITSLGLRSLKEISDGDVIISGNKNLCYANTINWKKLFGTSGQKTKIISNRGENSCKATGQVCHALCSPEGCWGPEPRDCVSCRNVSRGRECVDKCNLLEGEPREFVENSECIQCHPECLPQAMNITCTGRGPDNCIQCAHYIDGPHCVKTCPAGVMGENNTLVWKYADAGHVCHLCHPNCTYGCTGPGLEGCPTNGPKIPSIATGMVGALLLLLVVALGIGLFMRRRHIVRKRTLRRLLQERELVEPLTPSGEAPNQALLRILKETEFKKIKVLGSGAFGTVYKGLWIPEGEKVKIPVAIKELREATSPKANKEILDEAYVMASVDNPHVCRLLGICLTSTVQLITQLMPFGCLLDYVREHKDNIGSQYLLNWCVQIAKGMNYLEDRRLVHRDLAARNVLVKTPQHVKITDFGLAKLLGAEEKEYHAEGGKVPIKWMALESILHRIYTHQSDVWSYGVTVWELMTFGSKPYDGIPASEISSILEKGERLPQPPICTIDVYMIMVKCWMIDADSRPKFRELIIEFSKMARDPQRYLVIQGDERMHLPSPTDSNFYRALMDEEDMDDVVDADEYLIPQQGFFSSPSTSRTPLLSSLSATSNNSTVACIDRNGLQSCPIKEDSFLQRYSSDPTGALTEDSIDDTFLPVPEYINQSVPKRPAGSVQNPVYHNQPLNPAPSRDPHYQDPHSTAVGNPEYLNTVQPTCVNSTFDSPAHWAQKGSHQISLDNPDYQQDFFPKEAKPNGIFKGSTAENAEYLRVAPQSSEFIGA
Chain of Fibroblast growth factor 10 (Homo sapiens) (O15520 whole entry, looked up): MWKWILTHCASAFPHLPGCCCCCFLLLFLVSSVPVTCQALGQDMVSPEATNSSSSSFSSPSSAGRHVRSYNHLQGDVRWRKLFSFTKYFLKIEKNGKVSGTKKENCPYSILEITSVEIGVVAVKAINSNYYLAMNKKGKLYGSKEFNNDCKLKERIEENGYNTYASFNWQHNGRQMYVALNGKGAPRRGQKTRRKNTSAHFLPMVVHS

`Cc1ccc(S[C@]2(C(=O)NCc3ccccc3)CC(=O)N(Cc3cc(C(F)(F)F)cc(C(F)(F)F)c3)[C@@H]2c2ccc(CO)cc2I)cc1`: the composite z-score in experiment [1] was -0.466; in experiment [2], 0.664; in experiment [3], 1.22; in [5], -1.31; in [6], -0.714; in experiment [7], -1.78. For the same compound, the composite z-score in [8] was -0.203; in experiment [9] it was -1.54; in experiment [10] it was 1.02; in experiment [11] it was -0.262; in [13], -1.24; in [14], -0.36. The composite z-score in [15] is 0.585; in experiment [16] it was -0.228; in experiment [17], -0.319; in experiment [18], -0.216; in [19], 0.0893; in experiment [20] it was -1.05. The z-score was -1.21 (inactive) in experiment [4] and -0.861 in [12].

As to `[N-]=[N+]=NCc1ccccc1[C@@H]1OC(c2ccc(OCCCO)cc2)=N[C@]1(Cc1ccccc1N=[N+]=[N-])C(=O)N1CCCCC1`, the composite z-score came to 0.785 in experiment [1]; 0.561 in experiment [2]; 0.321 in [3]; 0.548 in experiment [5]; 0.363 in experiment [6]; 0.435 in experiment [7]. Further, the composite z-score in [8] is 0.491; in experiment [9] it was -0.221; in experiment [10] it was 1.29; in [11] it was 1.41; in experiment [13], 0.0538; in experiment [14], 1.93. The composite z-score in [15] is 1.26; in [16], -0.248; in experiment [17], -0.023; in experiment [18] it was -0.538; in experiment [19] it was 0.482; in experiment [20] it was 0.671. For the same compound, the figures for the z-score in experiment [4] and in experiment [12] were 0.327 (inactive) and -2.12, respectively.

With `CCC(CC)C(O)C1C=CC2C(=O)N(c3ccccc3)C(=O)C2N1Nc1ccc([N+](=O)[O-])cc1` (stereo not given), the composite z-score in experiment [1] is 0.629; in experiment [2] it was 1.02; in [3] it was 0.638; in experiment [5], 0.632; in experiment [6], 1.21; in experiment [7], 0.102. Also, the composite z-score in experiment [8] was 0.393; in experiment [9], -0.351; in experiment [10], 0.761; in [11] it was 1.47; in experiment [13], -0.139; in experiment [14], 1.27. Also, the composite z-score in [15] stood at 0.717; in experiment [16] it was 0.152; in experiment [17], 0.04; in experiment [18], 0.0323; in experiment [19] it was 0.0001; in [20], 1.42. The z-score in experiment [4] was -0.16 (inactive); in experiment [12], -0.451.

With `CCOC(=O)C=Cc1ccccc1O`, the composite z-score in [1] is 0.109; in [2] it was -0.0604; in [3], 0.329; in [5] it was 0.278; in experiment [6], 0.513; in experiment [7], 0.363. Moreover, the composite z-score was 0.435 in experiment [8]; -0.0242 in experiment [9]; 0.75 in [10]; 1.22 in experiment [11]; 0.233 in experiment [13]; -0.166 in experiment [14]. The composite z-score in experiment [15] is -0.72; in experiment [16], -0.0462; in experiment [17], 0.151; in experiment [18] it was -0.0381; in experiment [19] it was 0.0446; in experiment [20], 0.377. Moreover, the z-score in [4] was -1.74 (inactive); in experiment [12], -2.36.

As to `COc1cc2c(cc1O)C(c1ccc(CN3CCCC3)cc1)N(C)CC2` (stereo not given), the composite z-score in [1] was 0.232; in [2], -0.0829; in [3] it was -0.275; in experiment [5], 0.167; in experiment [6], -1.27; in experiment [7], -0.419. Besides, the composite z-score in [8] is -0.567; in experiment [9], -0.622; in experiment [10], -0.172; in experiment [11], -1.7; in experiment [13] it was 0.351; in [14] it was 0.571. Also, the composite z-score in experiment [15] is 0.673; in experiment [16] it was -0.173; in [17], -0.359; in experiment [18], 0.452; in experiment [19], -0.862; in experiment [20] it was 0.0735. Further, the z-score was -0.00442 (inactive) in experiment [4] and -1.02 in experiment [12].

The values above are taken from PubChem BioAssay.
